# Measured values reported in PubChem BioAssay (NCI).
# Compounds without any hit were thinned out: in the full panel of roughly 79,000, 15% have a hit. A number with no mark means an inactive call. Active and inactive are the calls of the source. Cut-off read from the data, not from the text of the source: active = growth inhibition above about 70%; inactive = the rest.
# Assays:
# [1] = NCI Yeast Anticancer Drug Screen. Data for the rad50 strain (AID 155);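 note: 0% = growth of vehicle-only cultures of the same strain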; settings: S. cerevisiae rad50 strain growth inhibition; at 50.0 µM; stronger effect = higher value
# Summary of the method: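 Relative growth inhibition (compound vs vehicle) was measured in yeast with a defined repair-gene alteration.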
# [2] = NCI Yeast Anticancer Drug Screen. Data for the mec2-1 strain (AID 157); settings: S. cerevisiae mec2-1 strain, at 50.0 µM, stronger effect = higher value
# Summary of the method: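 Test agents were screened against the mec2-1 yeast strain, with defined DNA repair or cell cycle alteration. Growth was scored as inhibition against vehicle-only controls.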
# [3] = NCI Yeast Anticancer Drug Screen. Data for the sgs1 mgt1 strain (AID 161);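 note: 0% = growth of cultures given vehicle only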; settings: S. cerevisiae sgs1 mgt1 strain, at 50.0 µM, stronger effect = higher value
# Summary of the method: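 Read-out: growth inhibition vs vehicle controls. Cells: mutant yeast strain deficient in DNA damage repair.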
# [4] = NCI Yeast Anticancer Drug Screen. Data for the cln2 rad14 strain (AID 165);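 note: 0% = growth equal to vehicle treated cultures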; settings: S. cerevisiae cln2 rad14 strain, at 50.0 µM, stronger effect = higher value
# Summary of the method: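 Growth of compound-exposed yeast (cln2 rad14 genotype) measured and expressed as inhibition relative to vehicle.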
# [5] = NCI Yeast Anticancer Drug Screen. Data for the bub3 strain (AID 167); settings: S. cerevisiae bub3 mutant strain, at 50.0 µM, stronger effect = higher value
# Summary of the method: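 Screening used yeast with an engineered genetic alteration affecting cell cycle control. Compound-exposed cultures were compared with vehicle cultures, and reduced growth was taken as inhibition.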
# [6] = NCI Yeast Anticancer Drug Screen. Data for the mlh1 rad18 strain (AID 175); settings: S. cerevisiae mlh1 rad18 strain growth inhibition; at 50.0 µM; stronger effect = higher value
# Summary of the method: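 In this whole-cell yeast screen, a strain with altered DNA damage repair is challenged with compound, and its growth is measured against matched vehicle-treated controls.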
SMILES,growth inhibition [1],growth inhibition [2],growth inhibition [3],growth inhibition [4],growth inhibition [5],growth inhibition [6]
N#CC(C#N)C1c2ccccc2Oc2ccccc21,7.1%,-8.55%,-4.05%,-11.6%,-4.95%,-14.3%
Cc1ccc(OS(=O)(=O)NC(=O)NCc2ccco2)cc1,18.8%,4.9%,7.7%,8.9%,3.95%,4.35%
C=CC/C=C/CCC,34.6%,-2.7%,-7.85%,-21.8%,-2.4%,-9.7%
Cc1c(C(=N)N)oc2ccccc12,6.3%,0.05%,0.4%,-31.5%,-4.15%,3.95%
CCCCCC(C)C(C#N)C(=O)OCC (stereo not given),1.2%,-18.4%,-14.4%,-3.75%,-18.9%,-20.9%
O=C1c2ccccc2C(=O)N1CC(O)COCc1ccccc1 (stereo not given),-17.8%,-25.8%,-31.7%,-15.9%,25.6%,-6.55%
COc1ccc(O)c2c(=O)ccccc12,8.5%,7.15%,-3%,-13.8%,5.4%,5.55%
NC(N)=N/N=C(\c1nc2ccc([N+](=O)[O-])cc2[nH]c1=O)C(O)c1ccc([N+](=O)[O-])cc1 (stereo not given),-16%,-24.9%,-16.6%,-24.1%,-6.7%,1.85%
Cc1ccc2oc(=O)c(C(=O)Nc3nc(C45CC6CC(CC(C6)C4)C5)cs3)cc2c1,-23.1%,-22.9%,-23.6%,13%,-30.5%,-26.2%
O=C(O)CN(CC(=O)O)Cc1ccccc1,-22.3%,8.7%,6.8%,-71.4%,7.9%,4.2%
Cc1cc[n+](C(C)CCC(C)[n+]2ccc(C)cc2)cc1 (stereo not given),25.2%,20.5%,42.5%,27%,14.2%,11.8%
CCC(=O)NCCCCC1CCCC[N+]1(C)C (stereo not given),-0.65%,-11.9%,7.45%,-14.4%,-2%,-15.8%
CC(=O)NCC1OCC2OC(C)(C)OC12 (stereo not given),3.35%,-5%,-11.7%,-73.8%,-12.1%,-8.8%
CCCCCc1[nH]c(=O)[nH]c(=O)c1S(=O)(=O)N1CCCCC1,0.15%,28.4%,18.7%,3.4%,25.9%,18.2%
COc1ccc(Nc2nc3c(N)cc(C(F)(F)F)cc3nc2-c2ccccc2)cc1,10.7%,2.65%,-1.7%,25.9%,6.1%,1.4%
Cc1c(N/C=C(\C#N)C(=O)c2ccc(Cl)cc2)c(=O)n(-c2ccccc2)n1C,-8.15%,6.6%,-7.25%,27.2%,2.35%,30.9%
Cn1c(=O)cc2[nH]c3ccccc3n2c1=O,9.5%,22.4%,-10%,-5.7%,4.6%,-19.7%
CCN(c1ccccc1)c1cc2c(cc1[N+](=O)[O-])no[n+]2[O-],97.1% (active),96.9% (active),98.3% (active),96.6% (active),98.1% (active),97.1% (active)
COCC1(c2ccccc2)C(=O)N(C)C(=O)N1C (stereo not given),-7.6%,2.5%,-6.25%,-6.3%,-9.85%,5.25%
CCOC(=O)Cc1ccc2c(c1)sc1nc(-c3ccc(OC)cc3)cn12,38.8%,19.5%,21.2%,32.3%,31.1%,18.6%

SMILES,growth inhibition [1],growth inhibition [2],growth inhibition [3],growth inhibition [4],growth inhibition [5],growth inhibition [6]
CCN(CC)C1C(=O)NC1C#Cc1ccccc1 (stereo not given),19%,6.5%,7.05%,5.95%,7.6%,15.6%
CC(=O)CC(=O)N1CCCC(C)C1 (stereo not given),-2.85%,-40.8%,-38.5%,9.1%,-10.9%,1.3%
O=[N+]([O-])c1ccccc1C1SCc2nc3ccccc3n21 (stereo not given),25.2%,10.2%,31.8%,30.5%,44.5%,12.3%
COC(=O)C(=O)C(C(=O)C(=O)Nc1cccc([N+](=O)[O-])c1)c1nc2ccc(Cl)cc2[nH]c1=O (stereo not given),15%,-22.2%,14.2%,-19.1%,-1.5%,0.2%
CN(/N=C/c1ccc(O)c(/C=N/N(C)c2ccccn2)n1)c1ccccn1,-9.45%,8%,-3.35%,-11.9%,-2.7%,8.3%
Cc1cc(=O)[nH]c2ccc(Cc3ccc(Cl)cc3)cc12,12.8%,1.75%,4.9%,7.6%,3.1%,1.65%
CN(C)C=Nc1cc2c3c(c1)CCCN3CCC2,10.8%,-0.5%,13.3%,11.8%,-2.6%,31.4%
CC(=O)OCc1c(COC(C)=O)c(-c2ccc(Cl)c(Cl)c2)n2c1CCC2,14.8%,-17.1%,3.2%,16.7%,-21.3%,13.2%
CCOC(=O)c1ccc2c3c(ccc([N+](=O)[O-])c13)CC2,-7%,-6.25%,-14%,-1.9%,18.5%,-8.35%
Brc1ccc(-c2oc3c4ccccc4c4ccccc4c3c2-c2ccc(Br)cc2)cc1,32.5%,5.35%,17.8%,-0.95%,2.9%,15.2%
COC(=O)Nc1nc2ccccc2n1-c1ccccc1,18.9%,2.85%,10.6%,14.2%,16.4%,17.5%
CC(NC(=O)NCCCl)c1cccc2ccccc12 (stereo not given),-7.25%,-1.25%,-2.4%,44.2%,-8.25%,5.15%
COc1ccc2c3c([nH]c2c1)[C@H]1C[C@H]2[C@H](C[C@@H](O)[C@H](OC)[C@H]2C(=O)O)CN1CC3,26.3%,21%,-18.9%,1.85%,23.6%,30.4%
Cc1cn(C2CC(O)C(COC(N)=O)O2)c(=O)[nH]c1=O (stereo not given),-38.2%,-20.9%,-11.6%,-5.3%,-44.3%,2.35%
CCCCCCCCCC1OC(C)C(C)O1 (stereo not given),24.6%,7.55%,16.3%,-19.1%,1.55%,29.4%
Cc1ccc(S(=O)(=O)N/N=C/c2oc(-c3ccccc3Cl)c(-c3ccccc3Cl)c2[N+](=O)[O-])cc1,54.2%,45.3%,58.5%,38.4%,41.5%,48.1%
COC(=O)C1=CCOc2c1c(C(=O)OC)nn2C,-4.8%,-8.15%,-2.4%,6.1%,-11.2%,24.9%
O=C(O)c1c(CN2CCOCC2)c(O)c(O)c(O)c1CN1CCOCC1,-1.2%,0.15%,-7.1%,-2.3%,1.3%,5.5%
O=C1CC2[C@@H](N3CCCC3)CCC(N1Cc1ccccc1)C2(O)O (stereo not given in full),-6.75%,-38%,1.2%,-4.05%,-19.8%,3.25%
CCCCCCCCC(C)c1cccc(C(C)CCCCCCCC)c1O (stereo not given),33%,14.6%,10.5%,22.2%,14.8%,2.6%
